Among the data in the supplement of paper PMC9262897, “Low-cost anti-mycobacterial drug discovery using engineered E. coli” (Nature Communications, 2022) are growth values, retold here.

Each structure is given as a SMILES string. Structures can show the parent of a compound that is named as a salt. ± gives the standard deviation of the averaged measurements.

The experiment has as its system E. coli TESEC Mtb Alr. In words: growth (OD600 after 10 h); higher = more growth (less inhibition). To be noted: compound 0.1 mM. As for the experimental part: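 TESEC Mtb Alr E. coli, or the Alr+ wild-type control, in 384-well plates with Prestwick library compounds at 0.1 mM and 1% DMSO, across arabinose induction levels of 1E3 to 1E7 nM. Growth is read as OD600 after 10 h at 37 °C in triplicate biological replicates.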

Where [1] appears, read: arabinose 1000 nM, raw OD600 reference: median of DMSO wells 0.294, cell-free background 0.041.
The mark [2] stands for this setting: arabinose 10000 nM, raw OD600 reference: median of DMSO wells 0.264, cell-free background 0.041.
[3] abbreviates: arabinose 100000 nM, raw OD600 reference: median of DMSO wells 0.201, cell-free background 0.041.
Where [4] appears, read: arabinose 1000000 nM, raw OD600 reference: median of DMSO wells 0.193, cell-free background 0.041.
[5] abbreviates: arabinose 10000000 nM, raw OD600 reference: median of DMSO wells 0.146, cell-free background 0.041.

Turning to `CC(C)NC[C@@H](O)COc1ccc(CC(N)=O)cc1` [(R)-(+)-Atenolol], the growth was 0.322 ± 0.019 under setting [1]; 0.262 ± 0.012 under setting [2]; 0.221 ± 0.013 under setting [3]; 0.1771 ± 0.00066 under setting [4]; 0.161 ± 0.0073 under setting [5].

In the case of `CC(N/C(=N\C#N)Nc1ccncc1)C(C)(C)C` (stereo not given) [Pinacidil], the growth was 0.274 ± 0.011 under setting [1]; 0.257 ± 0.0097 under setting [2]; 0.219 ± 0.0078 under setting [3]; 0.137 ± 0.0036 under setting [4]; 0.138 ± 0.0067 under setting [5].

`CC1(O)CCOC(=O)C1` (stereo not given) [Mevalonic-D, L acid lactone]: the growth is, setting by setting: under setting [1], 0.304 ± 0.017; under setting [2], 0.271 ± 0.0041; under setting [3], 0.186 ± 0.019; under setting [4], 0.203 ± 0.0065; under setting [5], 0.141 ± 0.0074.

Take `CN1CCN2c3ccccc3Cc3ccccc3C2C1` (stereo not given) [Mianserine hydrochloride]: the growth came to 0.198 ± 0.013 under setting [1]; 0.283 ± 0.017 under setting [2]; 0.211 ± 0.014 under setting [3]; 0.142 ± 0.011 under setting [4]; 0.17 ± 0.0078 under setting [5].

Consider `Cc1c(Cl)cccc1Nc1ncccc1C(=O)O` [Clonixin Lysinate], for which the growth is 0.207 ± 0.0063 under setting [1]; 0.155 ± 0.0017 under setting [2]; 0.173 ± 0.0047 under setting [3]; 0.0952 ± 0.0017 under setting [4]; 0.15 ± 0.0047 under setting [5].

As to `CC[C@H]1OC(=O)[C@H](C)[C@@H](O[C@H]2C[C@@](C)(OC)[C@@H](O)[C@H](C)O2)[C@H](C)[C@@H](O[C@@H]2O[C@H](C)C[C@H](N(C)C)[C@H]2O)[C@](C)(O)C[C@@H](C)[C@@H]2N[C@@H](COCCOC)O[C@H]([C@H]2C)[C@]1(C)O` [Dirithromycin], the growth stood at 0.04193 ± 0.00015 under setting [1]; 0.03907 ± 0.00012 under setting [2]; 0.044 ± 0.00057 under setting [3]; 0.0396 ± 0.0001 under setting [4]; 0.0428 ± 0.0002 under setting [5].

As for `CCc1cc(Cl)c(OC)c(C(=O)NC[C@@H]2CCCN2CC)c1O` [S(-)Eticlopride hydrochloride], the growth runs as follows: under setting [1], 0.242 ± 0.024; under setting [2], 0.271 ± 0.0095; under setting [3], 0.17 ± 0.0077; under setting [4], 0.122 ± 0.0019; under setting [5], 0.163 ± 0.0043.

`N[C@@H]1CONC1=O` [D-cycloserine]: the growth by setting is: under setting [1], 0.0374 ± 0.00045; under setting [2], 0.0389 ± 0.00083; under setting [3], 0.277 ± 0.0054; under setting [4], 0.155 ± 0.0017; under setting [5], 0.132 ± 0.0031.
